Data on 33 compounds can be found in PubChem BioAssay (EPA / NIEHS).

Structures are written as SMILES. The source holds several records for some structures; these can differ, active in one and inactive in another. The source made the active and inactive calls. The calls were made as follows: active = hit-call score of the fitted dose curve at least 0.9, where 1 is the maximum; inactive = score below 0.9.

Read-out in the assay: Tissue plasminogen activator (tPA), PLAT (gene 5327)
The assay is described as follows: BSK_BF4T_tPA: BioMAP Diversity Plus: BF4T Assay for Tissue plasminogen activator (tPA) Biomarker Activity (AID 2284272). The settings on record: primary human bronchial epithelial cells with fibroblasts. A digest of the protocol:
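tPA level quantified by ELISA at 24 h post-treatment in bronchial epithelial/dermal fibroblast co-cultures, gain of signal scored against DMSO baseline. Parallel cultures stained with 0.1% SRB (560 nm) to flag overt cytotoxicity.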
For `COC(F)(C(F)F)C(F)(F)F` (centres undefined), the outcome was inactive.
`OC(O)C(F)(F)C(F)(F)F`: the outcome was inactive.
On the same count and under the same terms, the same measure for `O=C(O)CCC(F)(F)C(F)(F)C(F)(F)C(F)(F)C(F)(F)C(F)(F)C(F)(F)F`: “inactive”.
`O=S(=O)(Cl)C(F)(F)C(F)(F)C(F)(F)C(F)(F)C(F)(F)C(F)(F)C(F)(F)C(F)(F)F`: the AC50 is 23.2 µM (active) and the outcome was inactive.
`O=S(=O)(O)CCC(F)(F)C(F)(F)C(F)(F)C(F)(F)F`: the outcome was inactive.
In the case of `NC(=O)C(F)(F)C(F)(F)C(F)(F)C(F)F`, the outcome was inactive.
`C=CC(=O)OCC(F)(F)C(F)(F)C(F)(F)COC(=O)C=C`: the AC50 is 8.12 µM (active).
`O=C(Cl)C(F)(F)C(F)(F)C(F)(F)C(F)(F)C(F)(F)C(F)(F)C(F)(F)F`: the outcome was inactive.
On the same count and under the same terms, with `NC(=O)C(F)(F)C(F)(F)C(F)(F)C(F)(F)C(F)(F)C(F)(F)C(F)(F)F` the entry was “inactive”; with `OCC(O)CC(F)(F)C(F)(F)C(F)(F)C(F)(F)F` (centres undefined), “inactive”; with `FC(F)(F)C(F)(F)C(F)(F)C(F)(F)C(F)(F)C(F)(F)CC[Si](Cl)(Cl)Cl`, “inactive”.
On to `OCC(F)(F)C(F)(F)C(F)(F)C(F)(F)C(F)(F)C(F)(F)CO`, for which the outcome was inactive.
For the compound `OCC(O)CC(F)(F)C(F)(F)C(F)(F)C(F)(F)C(F)(F)C(F)(F)C(F)(F)C(F)(F)F` (centres undefined), the result was inactive.
Take `NC(=O)C(F)(F)C(F)(F)C(F)(F)F`: the result was inactive.
On the same count and under the same terms, with `C=CC(=O)OCC(F)(F)C(F)(F)C(F)(F)C(F)(F)C(F)(F)C(F)(F)C(F)(F)C(F)F` the entry was “inactive”; with `O=C(F)C1(F)C(F)(F)C(F)(F)C(F)(F)C(F)(F)C1(F)F`, “inactive”; with `O=S(=O)(OCC(F)(F)F)C(F)(F)C(F)(F)C(F)(F)C(F)(F)F`, “inactive”.
For the compound `OCC(F)(F)C(F)(F)C(F)(F)CO`, the outcome was inactive.
`CNS(=O)(=O)C(F)(F)C(F)(F)C(F)(F)C(F)(F)C(F)(F)C(F)(F)C(F)(F)C(F)(F)F`: the result was inactive.
On the same count and under the same terms, the same measure for `O=C(O)C(F)(F)C(F)(F)C(F)(F)OC(F)(C(F)(F)F)C(F)(F)F`: “inactive”; for `C[Si](Cl)(Cl)CCC(F)(F)C(F)(F)C(F)(F)C(F)(F)C(F)(F)C(F)(F)F`: “inactive”; for `C=CC(=O)OCCC(F)(F)C(F)(F)C(F)(F)C(F)(F)F`: “inactive”.
Consider `NC(O)(C(F)(F)F)C(F)(F)F`, for which the result was inactive.
As to `FC(F)(F)C(F)(F)C(F)(F)C(F)(F)C(F)(F)C(F)(F)C(F)(F)CCI`, the result was inactive.
Turning to `O=S(=O)(O)CCC(F)(F)C(F)(F)C(F)(F)C(F)(F)C(F)(F)C(F)(F)C(F)(F)C(F)(F)F`, the outcome was inactive.
Still for that read-out and setting: with `O=C(O)C(F)(F)C(F)(F)C(F)(F)OC(F)(F)F` the entry was “inactive”; with `FC(F)(F)C(F)(F)C(F)(F)CC1CO1` (centres undefined), “inactive”.
`O=C(Cl)C(F)(F)C(F)(F)C(F)(F)C(F)(F)C(F)(F)C(F)(F)F`: the outcome was inactive.
On the same count and under the same terms, with `C=C(C)C(=O)OCC(F)(F)C(F)(F)C(F)(F)C(F)F` the entry was “inactive”; with `CN(C(=O)C(F)(F)C(F)(F)C(F)(F)F)[Si](C)(C)C`, “inactive”.
On the same count and under the same terms, with `NCC(F)(F)C(F)(F)C(F)(F)C(F)(F)C(F)(F)C(F)(F)C(F)(F)C(F)(F)F` the entry was “inactive”; with `CO[Si](C)(CCC(F)(F)C(F)(F)C(F)(F)C(F)(F)C(F)(F)C(F)(F)F)OC`, “inactive”; with `NC(=O)C(F)(F)C(F)(F)C(F)(F)C(F)(F)C(N)=O`, “inactive”.

In general, AC50 refers to the midpoint of the concentration-response curve, whichever way the signal moves.
